Test in all cases: NCI-60 one-dose screen, 48 h (100 = growth as untreated, 0 = no growth, -100 = all killed)
What all share (conditions): 10 µM unless noted

Test [1] concerns HCT-15 colon.
Test [2] relates to HT29 colon.
Test [3] has as its system SNB-75 CNS.
Test [4] concerns SNB-19 CNS.
For test [5], the system named is U251 CNS.
Test [6] concerns PC-3 prostate.
In test [7] the test system is SK-MEL-5 melanoma.
For test [8], the system named is UACC-62 melanoma.
In test [9] the test system is LOX IMVI melanoma.
Test [10] concerns SK-MEL-28 melanoma.
In test [11] the test system is SK-MEL-2 melanoma.
Test [12] concerns EKVX NSCLC.
Test [13] concerns SN12C renal.
Test [14] relates to UO-31 renal.
Test [15] deals with TK-10 renal.
Test [16] deals with ACHN renal.
The subject of test [17] is CAKI-1 renal.
The test system of test [18] is CCRF-CEM leukemia.
The subject of test [19] is MOLT-4 leukemia.

Each structure is given as a SMILES string. About 83,000 compounds went through this panel and 20% of them were active in at least one assay; those are over-represented in the sample as a whole.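 48-hour exposure, single concentration, 96-well plates; percent growth endpoint where 0 means no net growth. Active: below 10.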 Values without a mark were called inactive. The source made the active and inactive calls.

`COc1cc2nc(-c3ccc(C(F)(F)F)cc3)cc(OCCCN3CCOCC3)c2cc1OC`: the growth was 7.76% (active) in test [1]; 17.4% in [2]; -9.47% (active) in test [3]; 61% in test [4]; 42.6% in test [5]; 42.1% in test [6]. Further, the growth is -33.1% (active) in [7]; -26.1% (active) in [8]; -82.1% (active) in [9]; 42.1% in [10]; 47.4% in test [11]; 61.6% in test [12]. Moreover, the growth was 41.3% in [13]; 33% in test [14]; 96.6% in test [15]; 34.3% in test [16]; -13.1% (active) in test [17]; 37.5% in test [18]. In test [19], the growth was 44.9%.
For `Cc1ccc(/C=C(/C#N)n2nnc3cccc(F)c32)cc1`, the growth in [1] is 5.46% (active); in test [2] it was 9.94% (active); in test [3], -35.7% (active); in test [4] it was 16.2%; in [5], 13.9%; in test [6], 20.8%. In addition, the growth in test [7] was -55.2% (active); in test [8], 13.2%; in test [9], -14.7% (active); in test [10], 52.4%; in test [11], 14.6%; in test [12], 37.6%. In addition, the growth is 12.7% in test [13]; 15.6% in test [14]; 25.5% in test [15]; 18.5% in test [16]; 20.1% in test [17]; 4.82% (active) in test [18]. Moreover, the growth in [19] was 5.52% (active).
In the case of `COc1ccc(/C=N/NC(=O)c2cnn3c2NC(c2ccccc2)C3)cc1OC` (configuration not stated), the growth is 41.8% in test [1]; 14% in [2]; 51.6% in [3]; 62.6% in test [4]; 54.4% in [5]; 56.9% in [6]. Also, the growth in test [7] is 66.7%; in [8] it was 47.7%; in test [9], 56.5%; in test [10], 78%; in [11] it was 41.9%; in test [12], 87.2%. The growth is 81.8% in test [13]; 78.9% in test [14]; 75.6% in [15]; 82.6% in test [16]; 56.1% in test [17]; 66.7% in test [18]. Besides, the growth in [19] was 50.3%.
On to `CCC(=O)Oc1ccc(/C(=C(\C)c2ccccc2)c2ccc(OCCN3CCCCC3)cc2)cc1`, for which the growth in test [1] was 58.6%; in test [2] it was 8.78% (active); in [3], 96.5%; in test [4], 85%; in [5] it was 68.4%; in test [6] it was 72.8%. In addition, the growth in test [7] is 82.5%; in test [8], 88.5%; in test [9], 81%; in [10], 71.2%; in test [11], 92.1%; in test [12], 87.1%. Moreover, the growth is 79.7% in [13]; 64.3% in test [14]; 84.2% in [15]; 102% in test [16]; 87.8% in test [17]; 84.9% in test [18]. Further, the growth in test [19] was 60.8%.
As for `CC1(C)CC[C@]23CC[C@]4(C)[C@H](CC[C@@H]5[C@@]6(C)CCCNC(C)(C)[C@@H]6CC[C@]54C)[C@H]2[C@H]1OC3`, the growth is -63.7% (active) in test [1]; -49.4% (active) in test [2]; 3.81% (active) in [3]; -20.2% (active) in test [4]; -75.6% (active) in test [5]; -10.7% (active) in test [6]. The growth in [7] was -7.69% (active); in [8], -51.1% (active); in test [9], -94.9% (active); in test [10], 27.7%; in test [11] it was 10.5%; in [12], 23.2%. Moreover, the growth in test [13] is 17.7%; in test [14] it was 2.86% (active); in [15] it was 0.422% (active); in test [16], -88.3% (active); in test [17] it was -92% (active); in test [18], -6.07% (active). The growth in test [19] is -32.7% (active).
With `CCCCCCOc1ccc(/C=N/Nc2cc(C)nc3ccc(Cl)cc23)cc1`, the growth in [1] is -87.2% (active); in test [2], -42.3% (active); in [3], -44.6% (active); in [4] it was 2.26% (active); in test [5], -68.2% (active); in [6], -39.4% (active). Moreover, the growth in [7] was 81.4%; in test [8], 76.8%; in test [9], -94.5% (active); in test [10], -30.3% (active); in test [11], 93.9%; in test [12], 56.2%. In addition, the growth in test [13] was -84.6% (active); in test [14], -89.8% (active); in [15], -51.4% (active); in test [16] it was -92% (active); in test [17] it was 3.33% (active); in [18], -9.5% (active). Also, in test [19], the growth is -26% (active).
Regarding `CCN1C(=O)/C(=C/C(=O)OC)S/C1=N\NC(=O)c1cc2ccc1/C=C\c1ccc(cc1)/C=C\2`, the growth in test [1] was 68.4%; in test [2], 45.2%; in test [3], 78.8%; in test [4] it was 85.6%; in test [5] it was 84.4%; in [6], 56.7%. Also, the growth in test [7] is 92.5%; in test [8] it was 78.6%; in [9], 73.5%; in [10], 100%; in test [11], 94.2%; in test [12], 93.6%. For the same compound, the growth in [13] is 95%; in test [14], 79%; in [15], 93.5%; in test [16], 93.4%; in test [17], 89.5%; in [18] it was 33.9%. Moreover, the growth in test [19] was 37.2%.
For the compound `Cc1c(C(=O)NCCC(=O)NO)sc2ncnc(Nc3ccc(F)c(Cl)c3)c12`, the growth in test [1] is 102%; in test [2], 104%; in [3] it was 97.5%; in test [4], 98.9%; in test [5], 102%; in test [6], 104%. Further, the growth in [7] was 102%; in test [8], 102%; in test [9] it was 98.8%; in [10], 112%; in test [11], 101%; in test [12], 99.4%. The growth in [13] was 103%; in [14] it was 84.8%; in test [15] it was 107%; in [16], 102%; in [17], 96.6%; in [18], 105%. For the same compound, in [19], the growth is 115%.

These data come from PubChem BioAssay (NCI).
